Results taken from PubChem BioAssay AID651742 (Broad Institute, 2012).
The campaign covered roughly 5,600 compounds. About 780 (14%) were called active. Inconclusive results (about 3%) are left out.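 How the source made its calls: active means mean signal decrease across replicates above about 35% based on untreated-well scatter, with enough replicates individually passing (limit read from the data); inconclusive means no rule stated though some were filed; inactive means the rest.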 Not all results are given here.

Test: cytotoxicity in mouse NIH/3T3 fibroblasts, confirmation, cytotoxicity control for T. cruzi proliferation inhibitor project, cell-based, cherry-pick, single point (AID 651742);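 further: 0% = median of neutral control wells and 100% = median of positive control wells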
Settings: NIH/3T3 viability, CellTiter-Glo ATP luminescence, 90 h; at 8.35 µM; hits give high values

SMILES	cytotoxicity (signal decrease)
C[C@H](CO)N1C[C@H](C)[C@@H](CN(C)Cc2ccc(-c3ccccc3)cc2)Oc2ccc(NC(=O)CCC(F)(F)F)cc2CC1=O	32.2% (inactive)
O=S(=O)(c1ccc(F)cc1)N1CCCCN2[C@H](C1)[C@H](c1ccc(C3=CCCCC3)cc1)[C@@H]2CO	12.6% (inactive)
Cc1cccc(-c2ccc([C@@H]3[C@@H](CO)N4CCCCN(S(=O)(=O)c5cccs5)C[C@H]34)cc2)c1	42.5% (active)
C[C@@H]1CN([C@@H](C)CO)C(=O)c2cc(NC(=O)Cc3ccccc3)ccc2O[C@@H]1CN(C)Cc1ccc(Oc2ccccc2)cc1	27.9% (inactive)
CC(=O)N1CC[C@@H]2[C@H](CO)Nc3ccc(C#Cc4ccccc4F)cc3[C@@H]21	-0.01% (inactive)
C[C@@H]1CN([C@@H](C)CO)C(=O)CCCn2cc(nn2)CO[C@@H]1CN(C)S(=O)(=O)c1ccccc1F	-3.89% (inactive)
Cc1ccc(S(=O)(=O)N2C[C@@H](O)COC[C@@H]3O[C@H](CC(=O)NCc4ccc(Cl)c(Cl)c4)CC[C@H]32)cc1	3.54% (inactive)
C[C@@H]1CCCCO[C@H](CN(C)C(=O)NC2CCCCC2)[C@H](C)CN([C@H](C)CO)C(=O)c2cc(NC(=O)Nc3ccc(F)cc3)ccc2O1	-12.7% (inactive)
O=C(Nc1ccccc1)N1CCCCN2[C@H](CO)[C@@H](c3ccc(C#Cc4ccccn4)cc3)[C@H]2C1	1.29% (inactive)
C/C=C/c1ccc([C@H]2[C@H]3CN(S(=O)(=O)c4ccccc4)CCCCN3[C@H]2CO)cc1	20.3% (inactive)
N#C[C@H]1[C@@H](c2ccc(C3=CCCCC3)cc2)[C@@H](CO)N1C(=O)NC1CCCCC1	42.8% (active)
CC(C)(O)C#Cc1ccc([C@@H]2[C@H](CO)N3CCCCN(C(=O)c4cccc(F)c4)C[C@@H]23)cc1	-14.5% (inactive)
C[C@H]1CN([C@@H](C)CO)C(=O)CCCn2cc(nn2)CO[C@H]1CN(C)C(=O)c1ccccc1	10.9% (inactive)
O=C(Nc1cc(F)ccc1F)N1CCCCN2[C@H](CO)[C@@H](c3ccc(-c4cncnc4)cc3)[C@H]2C1	15% (inactive)
Cc1ccc(S(=O)(=O)N(C)C[C@@H]2OCCCC[C@@H](C)Oc3ccc(NS(=O)(=O)c4ccc(F)cc4)cc3C(=O)N([C@H](C)CO)C[C@H]2C)cc1	-0.859% (inactive)
CCC(=O)N1CC[C@@H]2[C@@H](CO)N(C)c3ccc(-c4ccc(F)cc4)cc3[C@@H]21	-22.3% (inactive)
COc1ccccc1-c1ccc2c(c1)O[C@@H](CN(C)C)[C@H](C)CN([C@H](C)CO)S2(=O)=O	-9.91% (inactive)
CC(C)NC(=O)Nc1ccc2c(c1)C(=O)N([C@@H](C)CO)C[C@H](C)[C@H](CN(C)S(=O)(=O)c1ccc(Cl)cc1)OCCCC[C@H](C)O2	-22.1% (inactive)
CCC(=O)N1CCCCN2[C@H](C1)[C@@H](c1ccc(/C=C/c3ccccc3)cc1)[C@@H]2CO	38.9% (active)
COc1cccc(S(=O)(=O)N2CCCCN3[C@H](CO)[C@H](c4ccc(C#CC5CC5)cc4)[C@H]3C2)c1	24.2% (inactive)

SMILES	cytotoxicity (signal decrease)
C[C@@H]1CN([C@@H](C)CO)S(=O)(=O)c2ccc(C#CCN(C)C)cc2O[C@H]1CN(C)C(=O)C1CC1	19.8% (inactive)
C[C@H](CO)N1C[C@H](C)[C@@H](CN(C)C(=O)Nc2ccnc(N3CCOCC3)c2)OCc2ccccc2-c2ccccc2C1=O	5.45% (inactive)
C[C@@H]1CN([C@@H](C)CO)S(=O)(=O)c2ccc(/C=C/c3ccccc3)cc2O[C@H]1CN(C)Cc1ccccc1	21.8% (inactive)
COc1ccc(S(=O)(=O)N(C)C[C@H]2OCCCC[C@H](C)Oc3ccc(NS(=O)(=O)c4ccc(F)cc4)cc3C(=O)N([C@@H](C)CO)C[C@@H]2C)cc1	-16.9% (inactive)
CCC(=O)N1CCCCN2[C@H](C1)[C@@H](c1ccc(-c3ccc(F)cc3)cc1)[C@@H]2CO	15.5% (inactive)
C[C@@H]1CN([C@H](C)CO)S(=O)(=O)c2ccc(C#CC3CCCC3)cc2O[C@@H]1CN(C)C(=O)Cc1ccncc1	4.33% (inactive)
COc1cccc(S(=O)(=O)N2CCCCN3[C@H](C2)[C@H](c2ccc(C#CC(C)C)cc2)[C@@H]3CO)c1	19.3% (inactive)
COc1ccc(S(=O)(=O)Nc2ccc3c(c2)C(=O)N([C@H](C)CO)C[C@@H](C)[C@@H](CN(C)CC2CCCCC2)OCCCC[C@@H](C)O3)cc1	33.5% (inactive)
O=C(C[C@@H]1C[C@@H]2c3cc(NC(=O)c4ccc5c(c4)OCO5)ccc3O[C@@H]2[C@@H](CO)O1)NCc1ccc(Cl)cc1	-20.7% (inactive)
Cc1cccc(-c2ccc([C@@H]3[C@H](CO)N4CCCCN(C(=O)c5ccc6c(c5)OCO6)C[C@@H]34)cc2)c1	69.7% (active)
C[C@H]1CN([C@@H](C)CO)S(=O)(=O)c2ccc(C#Cc3cccc(F)c3)cc2O[C@@H]1CN(C)S(=O)(=O)c1cn(C)cn1	44.8% (active)
Cc1ccc(-c2cnc3c(c2)C(=O)N([C@@H](C)CO)C[C@@H](C)[C@H](CN(C)Cc2ccccc2F)O3)cc1	33% (inactive)
C[C@@H]1CCCCO[C@H](CN(C)C(=O)Nc2ccc(C(F)(F)F)cc2)[C@H](C)CN([C@H](C)CO)C(=O)c2cc(NC(=O)Nc3ccc(C(F)(F)F)cc3)ccc2O1	-8.85% (inactive)
C[C@@H]1CN([C@H](C)CO)C(=O)c2cc(C#CC3CCCCC3)cnc2O[C@@H]1CN(C)C(=O)NC1CCCC1	26.3% (inactive)
O=C(Cc1ccccc1)N1CC[C@H]2[C@H](CO)Nc3ccc(-c4ccccc4F)cc3[C@H]21	-5.9% (inactive)
O=C(C[C@H]1CC[C@@H]2[C@H](COC[C@H](O)CN2Cc2ccc(Oc3ccccc3)cc2)O1)N1CCN(c2ccccc2)CC1	-0.257% (inactive)
COc1ccc(C#Cc2ccc([C@@H]3[C@@H](CO)N4CCCCN(C(=O)c5ccncc5)C[C@@H]34)cc2)cc1	22.3% (inactive)
C[C@@H]1CCCCO[C@H](CN(C)Cc2ccccc2)[C@@H](C)CN([C@@H](C)CO)C(=O)c2cc(NC(=O)Nc3ccc(F)cc3)ccc2O1	27.1% (inactive)
N#C[C@@H]1[C@H](c2ccc(C#Cc3cccc(F)c3)cc2)[C@@H](CO)N1C(=O)C1CCCC1	-6.1% (inactive)
N#Cc1ccc(-c2ccc3c(c2)[C@@H]2[C@@H](CCN2C(=O)Cc2ccncc2)[C@@H](CO)N3)cc1	8.03% (inactive)

SMILES	cytotoxicity (signal decrease)
N#C[C@@H]1[C@@H](c2ccccc2)[C@@H](CO)N1C(=O)Cc1ccccc1	20.6% (inactive)
C[C@@H]1CN([C@@H](C)CO)C(=O)c2cc(NC(=O)Nc3ccc4c(c3)OCO4)ccc2O[C@@H]1CN(C)Cc1ccc(Oc2ccccc2)cc1	22.6% (inactive)
C[C@@H]1CCCCO[C@@H](CN(C)C(=O)Nc2ccc(F)cc2)[C@H](C)CN([C@H](C)CO)C(=O)c2cc(NC(=O)Nc3cccc4ccccc34)ccc2O1	1.18% (inactive)
COc1ccc(-c2ccc3c(c2)[C@@H]2[C@@H](CCN2C(=O)Cc2ccccn2)[C@H](CO)N3C)cc1	3.57% (inactive)
COc1cccc(C#Cc2ccc([C@@H]3[C@H](C#N)N[C@H]3CO)cc2)c1	-25.2% (inactive)
C[C@H](CO)N1C[C@H](C)[C@H](CN(C)Cc2ccc(C(F)(F)F)cc2)OCCCC[C@H](C)Oc2ccc(NS(=O)(=O)c3ccc(Cl)cc3)cc2C1=O	98.8% (active)
OC[C@H]1[C@H](c2ccc(-c3cccc(F)c3)cc2)[C@@H]2CN(Cc3cncnc3)CCCCN12	13.1% (inactive)
CCCC#Cc1ccc2c(c1)O[C@H](CN(C)C(=O)CC)[C@@H](C)CN([C@H](C)CO)S2(=O)=O	17.5% (inactive)
Cc1ccc(S(=O)(=O)N(C)C[C@@H]2Oc3c(NC(=O)c4nc5ccccc5s4)cccc3C(=O)N([C@H](C)CO)C[C@@H]2C)cc1	23.6% (inactive)
Cc1ccc(S(=O)(=O)Nc2ccc3c(c2)C(=O)N([C@@H](C)CO)C[C@@H](C)[C@H](CN(C)C(=O)Nc2cccc4ccccc24)OCCCC[C@H](C)O3)cc1	-10.9% (inactive)
COc1ccc(NC(=O)N2CC[C@@H]3[C@@H](CO)N(C)c4ccc(-c5cccc(F)c5)cc4[C@@H]32)cc1	1.1% (inactive)
O=C(c1cnccn1)N1CC[C@@H]2[C@H](CO)Nc3ccc(-c4cccc(F)c4)cc3[C@@H]21	32.9% (inactive)
COc1cccc(S(=O)(=O)Nc2ccc3c(c2)[C@H]2C[C@H](CC(=O)NCc4ccc(Cl)cc4)O[C@H](CO)[C@H]2O3)c1	-23.8% (inactive)
CCc1cnc(N2[C@H](C#N)[C@H](c3ccc(C4=CCCC4)cc3)[C@@H]2CO)s1	9.56% (inactive)
Cc1ccccc1S(=O)(=O)N1CC[C@H]2[C@H](CO)Nc3ccc(-c4cccc(F)c4)cc3[C@H]21	52.4% (active)
COc1ccccc1NC(=O)N1CCCCN2[C@H](C1)[C@H](c1ccc(-c3ccccc3)cc1)[C@@H]2CO	33.3% (inactive)
C[C@@H]1CN([C@H](C)CO)C(=O)Cc2cc(NC(=O)c3ccncc3)ccc2O[C@H]1CN(C)Cc1ccc(-c2ccccc2)cc1	32.8% (inactive)
C[C@H](CO)N1C[C@H](C)[C@H](CN(C)S(=O)(=O)c2ccc(F)cc2)OCCCC[C@H](C)Oc2ccc(NS(=O)(=O)c3ccc(Cl)cc3)cc2C1=O	22.2% (inactive)
O=C(NCC1CCCCC1)[C@H]1[C@H](CO)[C@H]2Cn3c(cccc3=O)[C@H]2N1C(=O)CC1CC1	0.341% (inactive)
COc1ccc(NC(=O)N(C)C[C@@H]2OCCCC[C@@H](C)Oc3ccc(NS(=O)(=O)c4ccc(Cl)cc4)cc3C(=O)N([C@H](C)CO)C[C@H]2C)cc1	-38.7% (inactive)
